# An excerpt weighted towards active compounds, which were near 2.8% of everything screened.
# Pol iota inh: blocks human DNA polymerase iota activity; Q9UNA4; Pol iota fluorescent replication assay, 10 min; Potency, µM (highest dose often 115 µM), without a hit: at the top dose activity, negative = inhibition, actives largely listed as inhibitors; hit rate 1% among 390,000; AID 588590; note: potency is the fitted concentration of half-maximal effect
#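 Fluorescent replication assay read twice, at 0 min and 10 min after adding 50 nM (final) substrate. Enzyme (10 nM) and compounds were first incubated 15 min at room temperature; enzyme-free buffer wells were negative controls.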
# POLH inh: inhibitors of human DNA polymerase eta; Q9Y253; recombinant Pol eta, fluorescent DNA replication assay; Potency, µM (doses to about 114 µM), without a hit: at the highest dose activity change, negative = inhibition, usual class: inhibitors; hit rate 1.2% among 390,000; AID 588591; note: potency is the fitted concentration of half-maximal effect; % is set by controls: 0 for no effect and ±100 for the full control effect
#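 Fluorescent replication assay: 50 nM final substrate added after a 15 min room-temperature compound preincubation with 10 nM enzyme. Signal taken at 0 min and again at 10 min.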
# Pol kappa inh: DNA polymerase kappa (human) inhibition; Potency, µM (doses to about 107 µM), without a hit: at the top dose activity, negative = inhibition, actives largely listed as inhibitors; Q9UBT6; purified Pol kappa, fluorescent DNA synthesis assay, 10 min; hit rate 0.53% among 400,000; note: potency is the fitted concentration of half-maximal effect; % is set by controls: 0 for no effect and ±100 for the full control effect
#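 Fluorescent qHTS in 1536-well format: enzyme (10 nM) and compound sat 15 min at room temperature before 50 nM substrate (final) was added. Signal taken at 0 and 10 min; no-enzyme buffer wells were negative controls.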
# WRN helicase inh: blocks human WRN helicase | Q14191 | WRN helicase unwinding, fluorescent forked duplex, kinetic | Potency, µM (series often up to 114 µM), for inactives: at the highest dose activity change, negative = inhibition, most hits filed as inhibitors | hit rate 0.46% among 360,000; note: potency is the fitted concentration of half-maximal effect; % is set by controls: 0 for no effect and ±100 for the full control effect; nearly all actives have a fitted effect of over 55% in size
#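 WRN at 20 nM final preincubated with compound 15 min at room temperature; reaction started with 100 nM fluorophore/quencher forked duplex oligonucleotide and 2 mM ATP final. Unwinding followed kinetically by red fluorescence (ex 525, em 598 nm).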
# PI5P4K alpha inh: inhibitors of human PI5P4K alpha | P48426 | PI5P4Kalpha enzyme, ADP-Glo luminescence, 60 min; stronger effect = lower value | max response, % | hit rate 1.2% among 330,000; active = max response of -50% or lower; inconclusive = between -30% and -50%; inactive = -30% or higher; note: value at the top dose of about 77 µM; % is set by controls: 0 for no effect and ±100 for the full control effect
# Target sequence (P48426 whole entry, looked up): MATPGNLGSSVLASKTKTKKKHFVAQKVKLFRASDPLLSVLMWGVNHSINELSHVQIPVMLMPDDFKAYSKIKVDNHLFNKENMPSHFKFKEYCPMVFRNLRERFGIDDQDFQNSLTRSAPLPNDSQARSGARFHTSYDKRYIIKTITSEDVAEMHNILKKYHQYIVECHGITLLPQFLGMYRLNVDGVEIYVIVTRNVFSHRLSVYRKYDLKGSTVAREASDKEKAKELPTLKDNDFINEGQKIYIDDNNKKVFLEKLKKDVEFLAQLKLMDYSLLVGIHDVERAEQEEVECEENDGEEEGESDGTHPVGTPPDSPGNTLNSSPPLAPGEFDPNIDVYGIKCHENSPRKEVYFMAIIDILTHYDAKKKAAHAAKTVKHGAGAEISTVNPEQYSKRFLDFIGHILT
#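 Luminescence from ADP-Glo served as readout of PI5P4Kalpha activity in a qHTS format. Reaction: enzyme, substrate, compound, ATP at 5 microM final, 60 min at RT.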
# POLB inh: inhibitors of human DNA polymerase beta. Pol beta primer extension/strand displacement, fluorescence kinetic. hit rate 1.3% among 340,000. AID 485314. Potency, µM (doses to about 114 µM), for the others: top-dose activity change, negative = inhibition, actives largely listed as inhibitors. P06746; note: potency is the fitted concentration of half-maximal effect; % is set by controls: 0 for no effect and ±100 for the full control effect
#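 Homogeneous kinetic assay of primer extension and strand displacement by 10 nM Pol beta, preincubated 15 min at room temperature with compound before 50 nM substrate (final) was added. Read at 0 and 10 min; four-parameter Hill fit.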
# Active calls of the source: *; u = inconclusive; x = no result given; ! = repeats disagree; [ ] = remark or other dose. Unless noted, calls come from the whole dose curve; as a rule, active = well fitted curve in the direction sought with a large enough effect; inconclusive = small, poorly fitted or top-dose-only effect, or another doubt; inactive = no such curve, though single readings can be large; an effect the other way counts as inactive or inconclusive.
SMILES,Pol iota inh,POLH inh,Pol kappa inh,WRN helicase inh,PI5P4K alpha inh,POLB inh
CCc1ccc(N2NC(=O)/C(=C/C=C/c3ccco3)C2=O)cc1,17.8µM*,u,u,u,u,u
COc1ccc(N2C(=O)/C(=C/c3ccc(OC)c(OC)c3)C(=O)NC2=S)cc1,u,2.8%,-2.3%,-27.5%,-53.6*,10.9%
N#Cc1ccc(CN2CC3(CCNCC3)C2)cc1,x,x,-1.7%[60.1 µM],x,x,x
COc1ccc(P2(=O)Nc3ccccc3N2)cc1,91.3%,-9.3%,-32.2%,-19.6%,-6.5,39.8µM*
COc1cc2c(cc1OC)-c1c(OC)c(OC)cc3c1[C@H](C2)[N+](C)(C)CC3,u,-1.1%,-35.2%,-6.7%,-2.9,50.1µM*
O=C1NC(=S)NC(=O)C1=Cc1ccc(OCc2ccccc2)cc1,47.1%,-10.2%,-8.0%,35.5µM*,-81.5*,x
CC(n1cc(C[C@H](N)C(=O)O)c2ccccc21)n1cc(C[C@H](N)C(=O)O)c2ccccc21,x,x,0.8%[19.4 µM],x,x,x
COc1ccc(N2C(=O)NC(=O)/C(=C/c3ccc(N4CCOCC4)cc3)C2=O)cc1,x,x,x,x,x,-2.2%
Cc1ccc(N2C(=O)NC(=O)/C(=C\c3cccn3C(C)(C)C)C2=O)cc1,0.6%,-10.5%,-2.3%,2.8%,-2.2,-0.8%
CCOP(=S)(OCC)SCSc1ccc(Cl)cc1,x,x,15µM*,x,x,x
O=C1NC(=O)N(CCc2ccc(F)cc2)C(=O)/C1=C/c1cccs1,22.4µM*,-19.2%,-18.6%,31.6µM*,-73.6*,u
Cc1ccc(C=C2C(Cl)=C(Cl)C(Cl)=C2Cl)cc1,2.82µM*,11.2µM*,15.8µM*,44.7µM*,u,3.98µM*
CN(C)c1ccc(/C=C2\C(=O)NC(=O)N(CCc3ccc(F)cc3)C2=O)cc1,u,-1.7%,-6.9%,u,-82.2*,2.7%
CCc1ccc(N2C(=O)CC(=O)NC2=O)cc1,2.8%,-19.1%,-9.2%,-6.0%,-0.6,11.0%
CC[C@]12C=CCN3CC[C@@]4(c5ccc(OC)cc5N(C)[C@H]4[C@@](O)(C(=O)OC)[C@@H]1OC(C)=O)C32 (stereo not given in full),x,x,8.7%[60.1 µM],x,x,x
CC(Cc1ccc(C(C)(C)C)cc1)CN1CC(C)OC(C)C1 (stereo not given),x,x,-0.5%[60.1 µM],x,x,x
CC(C)c1ccc(NC(=O)C2CCC(CNS(=O)(=O)c3ccc4c(c3)CCCC(=O)N4)CC2)cc1 (stereo not given),u,-12.5%,19.4%,x,x,14.2%
CC(C)c1ccc(N2C(=O)NC(=O)/C(=C/c3cnc(-c4ccccc4)nc3)C2=O)cc1,1.7%,-2.3%,-10.7%,50.1µM*,-54.0*,7.6%
NCC(O)c1cc(O)c(O)cc1F (stereo not given),28.2µM*,-10.9%,u,4.1%,0.2,-12.3%[57.1 µM]
COc1ccccc1N1C(=O)NC(=O)/C(=C/c2ccc3c4c(cccc24)CC3)C1=O,2.4%,u,-7.0%,u,-58.0*,-27.3%[57.1 µM]
O=C(Nc1ccc(Cl)c(Cl)c1)c1ccco1,145.6%,-25.2%,-11.6%,-24.6%,7.5,4.6%
Cc1cc(Cc2c(O)[nH]c(=S)[nH]c2=O)ccc1OC(C)C,u,-11.8%,-16.3%,-12.2%,u,-1.0%
Cc1cccc(N2C(=O)NC(=O)/C(=C/c3cc4c(cc3[N+](=O)[O-])OCO4)C2=O)c1,u,-9.3%,89.1µM*,50.1µM*,u,0.0%
O=c1[nH]c(=S)n(Cc2ccco2)c(O)c1C=NCc1cccs1,22.4µM*,22.4µM*,50.1µM*,u,-69.2*,12.6µM*
ClCCN(CCCl)c1ccc(C=Nc2ccncc2)cc1,10.2%,x,-7.6%,x,x,x

# High-throughput results as filed in PubChem BioAssay.
